# Laboratory results: PubChem BioAssay (NCI)
# This is part of a sample that, as a whole, favours compounds with a hit. Of some 83,000 tested, about 20% had one in any assay.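 Testing used 96-well plates and a 48-hour single-concentration exposure. Example: -40 means 40% of the starting cells died.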 Values without a mark were called inactive. Activity calls are given as the source filed them. The calls were made as follows: active = growth percent below 10; inactive = the rest.
# Tested on: MDA-MB-468 breast
# Test: NCI-60 one-dose screen, 48 h (100 = growth as untreated, 0 = no growth, -100 = all killed)
# Details: 10 µM unless noted
row,Structure (SMILES),growth
1,CC1=C(C(=O)c2ccccc2)C(c2ccc3c(c2)OCO3)NC(=S)N1 (configuration not stated),54.3%
2,O=C(COc1ccc(/C=C2\Cc3ccccc3C2=O)cc1)c1ccc(Cl)cc1,111%
3,O=C(c1ccccc1)C1(Br)CCCCC1,90.3%
4,O=C(CN1C(=O)S/C(=C\c2ccccc2)C1=O)Nc1ncc(Cc2ccccc2Cl)s1,115%
5,N#CCCN=Nc1c(O)[nH]c2ccc(F)cc12,98.9%
6,CCOC(=O)c1cc(C(=O)c2cc(OC)cc(OC)c2)n2ccc3ccccc3c12,74.5%
7,CC1Cc2c(Cl)ncnc2N(C)c2ccc(F)cc21 (configuration not stated),64.5%
8,CCOC(=O)C1=C(C)N=C2SC=C(c3ccc(F)cc3)N2[C@H]1c1cn(-c2ccccc2)nc1-c1ccc(Cl)cc1,91.1%
9,O=C(Cn1cc(CN2CCN(c3ccnc4cc(Cl)ccc34)CC2)nn1)Nc1cccc([N+](=O)[O-])c1,92.8%
10,Nc1ccccc1SC1CC(=O)N(c2ccc(I)cc2)C1=O (configuration not stated),121%
11,CCc1cc2c(cc1Cl)nc1c(=O)[nH]c(=O)nc-1n2CCOCC(C)C,43.8%
12,CCNC(=O)C#Cc1ccc2c(C(=Nc3ccc(CN(C)C)cc3)c3ccccc3)c(O)[nH]c2c1,17.2%
13,N#Cc1ccc(N2Cc3ccccc3OC3=C2C(=O)c2c(O)ccc(O)c2C3=O)cc1,-18.8% (active)
14,O=C(Nc1ccc(N2CCNCC2)cn1)c1[nH]ncc1Nc1ncnc2sc3c(c12)CCC3,-37.9% (active)
15,CN1CCN(c2ccc(-c3cnc4c(-c5csc6ccccc56)cnn4c3)cc2)CC1,-26.8% (active)
16,[2H]c1nc(Nc2ncc3cc(C(=O)N(C)C)n(C4CCCC4)c3n2)c([2H])c([2H])c1N1C([2H])([2H])C([2H])([2H])NC([2H])([2H])C1([2H])[2H],89%
17,Cc1ccc(NS(=O)(=O)c2ccc(-c3cnc(C4CC4)o3)cc2)cc1,-0.814% (active)
18,O=c1oc2cc(OS(=O)(=O)c3ccc(F)cc3)ccc2c2c1CCCCC2,31.3%
19,N#CCCN1C(=O)CCC1C(=O)O (configuration not stated),103%

row,Structure (SMILES),growth
1,CCCCCCCCSC1=CC(=O)C(OC)=C(OC)C1=O,-75% (active)
2,O=C(/C=C/c1cccc(O)c1)c1cccc(-n2cc(-c3ccc(Cl)cc3)[nH]c2=O)c1,37.6%
3,CN1CCN(CCCn2c3c(sc4ncccc43)c(=O)n3nnc(-c4ccccc4)c23)CC1,98.6%
4,COc1ccc(C(=O)n2nc(-c3ccccc3)nc2N)cc1OC,68.8%
5,O=C1/C(=C/c2ccc(Cl)cc2)COc2ccc(O)c(O)c21,-15.3% (active)
6,COCCOc1ccc(-c2csc(NC(=O)CN3CCN(CCO)CC3)n2)cc1NS(=O)(=O)c1cccc2c(N(C)C)cccc12,60.7%
7,Cn1c(=O)c2c(c3ccccc31)OC(N)=C(C#N)C21C(=O)c2ccccc2C1=O,96.4%
8,Cc1ccc(-c2nc(C(Cl)Cl)nc3cc(C)nn23)cc1,-37.7% (active)
9,COc1cc(/C=C2/C=C(c3ccc(C(C)(C)C)cc3)N(CCc3ccc(S(N)(=O)=O)cc3)C2=O)cc(OC)c1OC,55.6%
10,O=C1/C(=C/c2cccc(OCc3ccccc3)c2)Oc2cc(OCCN3CCCCC3)ccc21,80.4%
11,O=C(Nc1cccc(-n2ccc3c(NC(=O)c4ccccc4)nccc32)c1)c1ccc(Cl)c(Cl)c1,-94.1% (active)
12,CCCCCC(=O)c1ccc(OCCCN2CCN(C(=O)OCC)CC2)cc1,47.5%
13,COc1cc(-c2cc(C(=O)N3CCN(C(=O)c4ccccc4NCc4ccco4)CC3)nc3cc(-c4ccccc4)nn23)cc(OC)c1OC,0.207% (active)
14,COc1cccc(/C=C/C(=O)c2cc3c(N)c(C(=O)Nc4cccc(Cl)c4C)sc3nc2C)c1,-7.04% (active)
15,O=C(CCl)Oc1ccc(-c2ccccc2)c(Br)c1,97.5%
16,COc1cc(-c2nc(N3CCN(C)CC3)c3ccccc3n2)cc(OC)c1OC,38.4%
17,Cc1ccc(-c2nc(/C=C3/C(=O)Nc4ccccc43)c3ccccn23)cc1,69.6%
18,C[C@@H]1CC2C3CCC4=CC(=O)C=C[C@]4(C)[C@@]3(Cl)[C@@H](O)C[C@]2(C)[C@@]1(OC(=O)c1ccco1)C(=O)CCl (some centres not stated),104%
